High-throughput results: PubChem, National Center for Advancing Translational Sciences (NCATS)
Tau fluor cs: Counterscreen qHTS for Inhibitors of Tau Fibril Formation, Fluorescence Polarization | tau K18 P301L Alexa594 fluorescence, heparin fibrillization | hit rate 0.93% among 280,000 | AID 1463, 2008 | Potency, µM (top dose mostly 57.7 µM), inactives show at the highest dose activity change, negative = decrease; note: potency is the fitted concentration of half-maximal effect; nearly all actives have a fitted effect of over 55% in size
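Human K18 P301L tau (15 uM unlabeled plus 0.24 uM Alexa 594-labeled, final) in 100 mM sodium acetate pH 7 was mixed with compound and 20 uM heparin and incubated 6 hr at 37 C.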
KDM4E inh: qHTS Assay for Inhibitors of Human Jumonji Domain Containing 2E (JMJD2E); hit rate 1.6% among 230,000; JMJD2E catalytic domain, FDH-coupled NADH fluorescence (FDH is formaldehyde dehydrogenase); Lysine-specific demethylase 4E (Homo sapiens), B2RXH2; Potency, µM (titrated, usually from 57.1 µM), inactives show at the highest dose activity change, negative = inhibition, most hits filed as inhibitors; active = well fitted inhibition curve with a large enough effect, not every such curve was filed as active; inconclusive = small, poorly fitted or top-dose-only effect, or another doubt; inactive = no such curve, though single readings can be large or run the other way;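 note: potency is the fitted concentration of half-maximal effect; 0% = wells with enzyme and -100% = buffer wells without enzyme; nearly all actives have a fitted effect of over 50% in size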
Target sequence (B2RXH2 1-337 limits assumed): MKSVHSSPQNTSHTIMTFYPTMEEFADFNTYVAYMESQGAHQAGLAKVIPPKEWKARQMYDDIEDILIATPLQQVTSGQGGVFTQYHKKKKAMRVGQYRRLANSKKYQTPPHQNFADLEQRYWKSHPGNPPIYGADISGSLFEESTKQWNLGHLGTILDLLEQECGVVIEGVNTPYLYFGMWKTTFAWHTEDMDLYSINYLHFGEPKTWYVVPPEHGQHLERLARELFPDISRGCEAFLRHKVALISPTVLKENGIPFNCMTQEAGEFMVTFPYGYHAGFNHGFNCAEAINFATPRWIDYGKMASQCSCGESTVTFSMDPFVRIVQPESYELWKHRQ
Coupling enz: qHTS Assay for Inhibitors of Fructose-1,6-bisphosphate Aldolase from Giardia Lamblia: Coupling assay counterscreen | activity change, negative = inhibition, % at 58.2 µM, hits read low | coupling enzyme system counterscreen, AmpLite Red fluorescence | hit rate 0.67% among 290,000; in the data active = activity change below about -30%
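First, compound is pin-transferred into glyceraldehyde-3-phosphate coupling-enzyme reagent at 57.5 uM final and held 10 min at RT. Next, substrate, coupling system and AmpLite Red are added. After 20 min RT, fluorescence (525/598 nm) is read.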
Tau fibril ThT: qHTS for Inhibitors of Tau Fibril Formation, Thioflavin T Binding. recombinant tau K18 P301L, heparin-induced fibrillization, ThT fluorescence. Potency, µM (series often up to 57.4 µM), inactives show top-dose activity, negative = inhibition, actives largely listed as inhibitors. hit rate 2.1% among 270,000. AID 1460, 2008; note: potency is the fitted concentration of half-maximal effect; nearly all actives have a fitted effect of over 55% in size
Target sequence (P10636 561-689 P618L limits assumed): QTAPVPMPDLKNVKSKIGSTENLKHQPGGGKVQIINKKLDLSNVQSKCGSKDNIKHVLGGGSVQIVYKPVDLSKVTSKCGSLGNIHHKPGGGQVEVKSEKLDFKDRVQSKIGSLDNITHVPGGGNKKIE
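ThT emission at 510 nm, taken 1 hr after adding 30 uM dye, quantifies aggregates formed when 20 uM heparin acts on human tau K18 P301L for 6 hr at 37 C.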
Tau fibril FP: qHTS for Inhibitors of Tau Fibril Formation, Fluorescence Polarization; Microtubule-associated protein tau (Homo sapiens), P10636; K18 P301L tau heparin fibrillization, Alexa594 FP, 6 h; hit rate 0.39% among 280,000; AID 1468, 2008; Potency, µM (top dose mostly 57.7 µM), without a hit: at the highest dose activity, negative = inhibition, most hits filed as inhibitors; note: potency is the fitted concentration of half-maximal effect; nearly all actives have a fitted effect of over 55% in size
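K18 P301L tau (15 uM unlabeled/0.24 uM Alexa 594-labeled, final) + compound + heparin 20 uM final; 100 mM NaOAc pH 7; 6 hr 37 C; ThT 30 uM final added, 1 hr RT; FP ex 555/em 632 nm.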
The depositor's hits bear a star; ? = inconclusive; nt = no result given; ! = not confirmed by another sample; [ ] = another dose, or the depositor's remark. In the library only some 3% were active in any assay of this set; here they are far more common. Unless noted, calls come from the whole dose curve; as a rule, active = well fitted curve in the direction sought with a large enough effect; inconclusive = small, poorly fitted or top-dose-only effect, or another doubt; inactive = no such curve, though single readings can be large; an effect the other way counts as inactive or inconclusive. Unless noted, % is set by controls: 0 for no effect and ±100 for the full control effect.

SMILES	Tau fluor cs	KDM4E inh	Coupling enz	Tau fibril ThT	Tau fibril FP
CSc1cccc(NC(=O)Cn2ncn3c(cc4ccccc43)c2=O)c1	20µM*[quencher]	nt	nt	-16%	-8%
Cc1c2oc3c(C)ccc(C(=O)N[C@@H]4C(=O)N[C@H](C(C)C)C(=O)N5CCC[C@H]5C(=O)N(C)CC(=O)N(C)[C@@H](C(C)C)C(=O)O[C@@H]4C)c3nc-2c(C(=O)N[C@@H]2C(=O)N[C@H](C(C)C)C(=O)N3CCC[C@H]3C(=O)N(C)CC(=O)N(C)[C@@H](C(C)C)C(=O)O[C@@H]2C)c(N)c1=O	-9%	nt	-36*	?	-19%
COc1cccc(/C=N/NC(=O)c2ccc([N+](=O)[O-])cc2Cl)c1O	-23%	14µM*	-1	?	-2%
COC(=O)N1C2=C(c3ccccc3[C@@H]1CC(=O)Nc1ccc3ccc4cccc5ccc1c3c45)[C@@H]1C(=O)N(c3ccccc3)C(=O)[C@@H]1[C@H](C)C2	-7%[11.6 µM]	?	0	-1%[11.5 µM]	9%[11.6 µM]
N[C@@H](C(=O)O)[C@@H](CC(=O)O)c1ccc(Cl)cc1	-6%	nt	nt	2%	6%
CCOC(=O)c1sc2ccccc2c1S(=O)(=O)Nc1cccc(C(F)(F)F)c1	-28%	nt	nt	-9%	-8%
CC1=C(C(=O)Nc2ccc(Cl)cc2)C(c2ccc(C(F)(F)F)cc2)n2nnnc2N1 (configuration not stated)	?	nt	nt	-6%	22µM*
CCOC(=O)c1ncc2[nH]c3cccc(OC(C)C)c3c2c1C	?	nt	-5	-11%	3%
CCCCn1c(NC(=O)c2ccc(Br)o2)c(S(=O)(=O)c2ccccc2)c2nc3ccccc3nc21	-27%	?	-6	18µM*	?
CC(=O)Nc1ccc(C(=O)OCC(=O)Nc2ccccc2Sc2ccccc2)cc1	?	-8%	1	?	?
Cc1ccccc1N=Nc1ccc(O)c2ncccc12	-17%	-25%	0	?	8%
CN1CCc2cccc3c2C1Cc1ccc(O)c(O)c1-3 (configuration not stated)	28µM*[quencher]	?	-6	18µM*	32µM*
O=C(O)c1cc(Oc2ccc([N+](=O)[O-])cc2)cc(Oc2ccc([N+](=O)[O-])cc2)c1	nt	nt	5	nt	nt
COC(=O)C#CC(=O)OC	nt	nt	-3	nt	nt
CC(C)Oc1ccc(CNC(=O)Cn2nc(N3CCN(c4ccccc4)CC3)ccc2=O)cc1	-11%	nt	nt	?	9%
O=c1cc(-c2ccc([N+](=O)[O-])cc2)nc2cc(-c3ccc(F)cc3)[nH]n12	?	5%	4	10µM*	13%
N#CC1=C(N)C(C#N)(C#N)[C@H](c2c(F)cccc2F)[C@H]2CC3(CC=C12)OCCO3	-19%	?	-3	?	?
Cc1ccc(NC(=S)NNC(=O)c2ccc(N3CCOCC3)c([N+](=O)[O-])c2)cc1Cl	?	2%	5	11µM*	?
Cc1[nH]c2ccccc2c1/C=N\NC(=O)CNc1ccc2c(c1)OCO2	?	-13%	-2	16µM*	-2%
COc1ccc(-c2ccc(C(=S)N3CCN(C(C)=O)CC3)o2)cc1	-28%	?	-7	28µM*	?
CCN(CC)CCC(c1ccc(N(C)C)cc1)c1c(OC)cc(OC)c2c1OC(=O)CC2c1ccc(N(C)C)cc1 (configuration not stated)	nt	nt	0	nt	nt
COc1ccccc1N1CSC2=C(C#N)C(c3ccc(SC)cc3)CC(=O)N2C1 (configuration not stated)	-24%	22µM*	-38*	28µM*	?
C=CCN1CCc2c(cc(O)c(O)c2Cl)C(c2ccccc2)C1 (configuration not stated)	-27%	13µM*	-8	?	-6%
Fc1cccc(F)c1/C=N/NC(=S)Nc1cccnc1	-10%	-21%	1	-17%	-2%
Cc1ccc(S(=O)(=O)NC2=C(N3CCN(Cc4ccccc4)CC3)C(=O)c3ccccc3C2=O)cc1	-25%	-1%	-34*	?	6%
SMILES	Tau fluor cs	KDM4E inh	Coupling enz	Tau fibril ThT	Tau fibril FP
C[C@H]1[C@H](C)CC[C@]2(C=O)CC[C@]3(C)C(=CC[C@@H]4[C@@]5(C)C[C@@H](O)[C@H](O)[C@@](C)(CO)[C@@H]5CC[C@]43C)[C@H]12	nt	nt	8	nt	nt
COc1cc(-c2coc3cc(OC)c(OC)c(OC)c3c2=O)cc(OC)c1OC	-2%	2%	0	-5%	1%
CN=c1scc(-c2cccs2)n1/N=C/c1ccccc1O	-3%	-1%	-4	11%	-8%
CCn1cc(C(=O)N2CCN(c3ccccc3OC)CC2)c(=O)c2cc(S(=O)(=O)N3CCC(C)CC3)ccc21	-10%	nt	nt	-9%	-6%
CCOC(=O)c1c(N)sc2c1CCC(CC)C2 (configuration not stated)	?	1%	-2	?	0%
O=C(O)c1ccccc1NCc1ccco1	9%	?	-2	1%	0%
Cc1cccc(NS(=O)(=O)c2ccc3c(c2)[C@H]2C=CC[C@H]2[C@@H](c2ccc(F)cc2)N3)c1	5.6µM*[quencher]	nt	nt	?	-8%
CCc1c(C)nc(SCc2nc(-c3ccccc3C)no2)[nH]c1=O	-7%	nt	nt	-8%	-6%
Cc1[nH]c2ccccc2c1C(c1ccccc1)c1ccc(Cl)s1 (configuration not stated)	7.1µM*[quencher]	nt	nt	?	?
CCOc1ccc(NC(=S)Nc2cccc3cnccc23)cc1	-26%	?	-45*	?	-9%
COc1ccc(NC(=O)O/N=C2/CCCc3ccc(OC)cc32)cc1	?	?	-9	14µM*	?
CC(=O)Nc1ccc(NC(=O)CC2Nc3cccc4cccc(c34)NC2=O)cc1 (configuration not stated)	?	-10%	-20	?	11%
Cc1ccc(Cl)cc1NC1=C/C(=N\S(=O)(=O)c2cccs2)c2ccccc2C1=O	?	?	-46*	4.5µM*	-2%
CCOC(=O)c1cnc(SC2CCc3ccccc3C2=O)nc1N (configuration not stated)	?	-6%	-21	28µM*	?
CCOc1ccc(Cn2c(CNS(=O)(=O)c3cccs3)nc3cccnc32)cc1	-21%	nt	nt	-7%	0%
COc1cc(/C=C2/CCC/C(=C\c3cc(O)c(OC)c(Cl)c3)C2=O)cc(Cl)c1O	?	0%	-1	11µM*	?
CC(C)COc1ccc(C(=O)Nc2nnc(S(=O)(=O)N(C)Cc3ccco3)s2)cc1	-3%	nt	nt	?	-15%
CN(C)c1ccc(/C=C2/C(=O)N(c3ccc([N+](=O)[O-])cc3)N=C2N2CCOCC2)cc1	?	-5%	-2	16µM*	-6%
CCN(CC)c1ccc(N)cc1S(=O)(=O)Nc1ccccc1OC	-23%	-14%	-5	25µM*	?
Cc1cc(N)n2ncc(-c3ccc(Cl)cc3)c2n1	14µM*[quencher]	?	1	?	?
CCN1CCc2c(sc(-n3cccc3)c2C(C)NC(=O)Nc2ccc(Br)cc2)C1 (configuration not stated)	?	nt	nt	-4%	25µM*
C/C(=N\OCC(=O)N/N=C/c1ccccc1O)c1cccs1	?	22µM*	2	?	-4%
